Results filed as inconclusive are left out. Entries that show only a call come without a potency. Unmarked numbers belong to inactive results. Calls of active or inactive are those of the source. Calls come from the whole dose curve; as a rule, active = well fitted curve in the direction sought with a large enough effect; inconclusive = small, poorly fitted or top-dose-only effect, or another doubt; inactive = no such curve, though single readings can be large; an effect the other way counts as inactive or inconclusive.
Assays:
[1] = Panc-1005 Cancer Cell Toxicity qHTS against the NCATS CANVASS Library (AID 1347349); note: nearly all actives have a fitted effect of over 60% in size; note: potency is the fitted concentration of half-maximal effect
In short: (§1)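 1000 cells/well seeded and rested 4 h at 37 °C before pin transfer of compounds in an 11-pnt series. Exposure 72 h at 37 °C/5% CO2; viability by CellTiter-Glo luminescence after 15 min at room temperature.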

[2] = SW1088 Cancer Cell Toxicity qHTS against the NCATS CANVASS Library (AID 1347350); note: nearly all actives have a fitted effect of over 75% in size; note: potency is the fitted concentration of half-maximal effect
In short: as §1

[3] = COV-362 Cancer Cell Toxicity qHTS against the NCATS CANVASS Library (AID 1347352); note: potency is the fitted concentration of half-maximal effect
In short: (§2)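 Cells at 1000/well were given compound 4 h after plating in an 11-point series. Viability was read by CellTiter-Glo luminescence after 72 h at 37 degrees C.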

[4] = A2780 Cisplatin Sensitive Ovarian Cancer Cell Toxicity qHTS against the NCATS CANVASS Library (AID 1347353); note: nearly all actives have a fitted effect of over 60% in size; note: potency is the fitted concentration of half-maximal effect
In short: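 A2780 cells, 750/well, settled 4 h at 37 °C, then treated with an 11-point compound series for 72 h. Viability was read as ATPLite luminescence after 10 min at room temperature, with bortezomib as control.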

[5] = UWB1.289-WTBRCA1 Cancer Cell Toxicity qHTS against the NCATS CANVASS Library (AID 1347354)
In short: as §2

[6] = HEK-293 Cancer Cell Toxicity qHTS against the NCATS CANVASS Library (AID 1347355); note: nearly all actives have a fitted effect of over 65% in size; note: potency is the fitted concentration of half-maximal effect; for outcome: series mostly up to about 46 µM
In short: as §2

[7] = test system: NAD(P)H diaphorase (Clostridium kluyveri); test: Diaphorse counterscreen qHTS: Assay Interference Panel against the NCATS CANVASS Library (AID 1347362)
In short: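 Clostridium kluyveri diaphorase in PBS + 0.01% Tween-20 preincubated 15 min with compounds. Resazurin and NADH then added for 5 min at room temperature in the dark; resorufin fluorescence read (ex 525, em 598).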

[8] = KB-8-5-11 Cancer Cell Toxicity qHTS against the NCATS CANVASS Library (AID 1347364); note: nearly all actives have a fitted effect of over 75% in size
In short: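 KB-8-5-11 cells, 500/well in DMEM + 10% FBS, given compounds in an 11-point series. Incubated 72 h at 37 °C. Viability by CellTiter-Glo luminescence. Confirmation also run with 1 uM tariquidar.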

[9] = SDT Cancer Cell Toxicity qHTS against the NCATS CANVASS Library (AID 1347365); note: nearly all actives have a fitted effect of over 60% in size; note: potency is the fitted concentration of half-maximal effect
In short: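 SDT dog glioma cells (500/well) exposed to an 11-point compound series for 72 hr at 37C, 5% CO2. Cytotoxicity read as ATP content by CellTiterGlo luminescence; bortezomib titration as control.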

[10] = qHTS for ATAD5 Antagonist screened against the NCATS CANVASS Library (AID 1347370); note: nearly all actives have a fitted effect of over 65% in size; note: potency is the fitted concentration of half-maximal effect
In short: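 HEK293T cells with stably integrated ATAD5-luciferase reporter, 2000/well, 5 h attachment; compounds plus 10 µM 5-fluorouridine, 16 h at 37 °C. Luciferase luminescence read, with CellTiter-Fluor viability read first.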

[11] = qHTS for Inflammasome Signaling Inhibitors: IL-1-beta AlphaLISA screen against the NCATS CANVASS Library (AID 1347379);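 note: human THP-1 cells primed with LPS then triggered with ATP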;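 for potency: secreted IL-1B measured as AlphaLISA emission at 615 nm; potency is the fitted concentration of half-maximal effect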
In short: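 THP-1 cells pretreated 1 hr with compound (up to 57.5 uM final), then stimulated with LPS (250 ng/mL final) and ATP (1.25 mM final). Secreted IL-1B measured by AlphaLISA after 16 hr; glyburide as positive control.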

[12] = qHTS for Activators of p53 Stress Response Pathway screened against the NCATS CANVASS Library (AID 1347388)
In short: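 p53RE-bla HCT-116 cells (4000/well) were pre-incubated for 5 h, then treated with compound (11 points) for 16 h at 37C. After 2 h with CCF4, the 460/530 nm ratio gave reporter activation; CellTiter-Glo measured viability.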

[13] = qHTS assay for small molecule disruptors of mitochondrial membrane potential screened against the NCATS CANVASS Library (AID 1347389); note: nearly all actives have a fitted effect of over 60% in size; note: potency is the fitted concentration of half-maximal effect
In short: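 HepG2 cells (2,000/well) plated overnight, then exposed to compounds in 11-point qHTS series for 1 h at 37C before 30 min Mito-MPS dye; depolarization read as fall in red aggregate (590 nm) to green monomer (535 nm) fluorescence.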

[14] = Secretion counterscreen for inhibitors of the SERCaMP assay screened against the NCATS CANVASS Library (AID 1347390);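 note: light from luciferase secreted into medium read as a measure of general secretion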; note: potency is the fitted concentration of half-maximal effect
In short: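 Counterscreen identifying compounds that disrupt secretion, using SH-SY5Y cells with a constitutively secreted Gaussia luciferase reporter. A 20 h compound exposure (top 77 uM) precedes luminescent detection with coelenterazine.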

[15] = qHTS for activators of Nrf2/ARE signaling pathway screened against the NCATS CANVASS Library (AID 1347391); note: nearly all actives have a fitted effect of over 60% in size; note: potency is the fitted concentration of half-maximal effect
In short: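 ARE-bla HepG2 beta-lactamase reporter cells exposed to compounds for 16 h at 37C; CCF4 substrate 2 h, fluorescence at ex 405 nm, em 460/530 nm. Viability by CellTiter-Glo luminescence.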

[16] = qHTS for inhibitors of ER calcium dysfunction: SERCaMP assay screened against the NCATS CANVASS Library (AID 1347393); note: nearly all actives have a fitted effect of over 40% in size; note: potency is the fitted concentration of half-maximal effect
In short: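 SH-SY5Y GLuc-SERCaMP, 1000 cells/well, 4 h attach; cpd 16 h, 37C/5% CO2; thapsigargin (added as 6x 600 nM) 4 h; coelenterazine; luminescence. Reduced reporter release = ER Ca stabilization.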

[17] = Vero-766 cells viability qHTS against the NCATS CANVASS Library: Counterscreen for Zika virus inhibition assay (AID 1347394); note: nearly all actives have a fitted effect of over 60% in size; note: potency is the fitted concentration of half-maximal effect
In short: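 This cytotoxicity counterscreen uses African green monkey Vero 766 cells in the absence of Zika virus. Compounds are incubated with cells for 72 h, and ATP-based luminescence reports viability.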

[18] = qHTS for Hypoxia signaling pathway (HIF-1) antagonists against the NCATS CANVASS Library (AID 1347374); note: nearly all actives have a fitted effect of over 60% in size; note: potency is the fitted concentration of half-maximal effect
In short: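 HRE-bla ME-180 cells in medium with 0.5% dialyzed FBS received compounds (11-point series) plus CoCl2 (60 uM addition stock) for 17 hrs at 37C. Beta-lactamase activity read with CCF4 (405 nm ex, 460/530 nm em); CellTiter-Glo viability measured in same wells.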

[19] = DH5-alpha competent E. coli microbial cell viability qHTS against the NCATS CANVASS Library (AID 1347377); conditions: outcome: dose series up to 46.1 µM unless noted
In short: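 DH5-alpha E. coli suspension was exposed to an 11-point compound series overnight at 37 °C. Viable cells quantified by ATP luminescence (BacTiter-Glo) after 20 min at room temperature.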

[20] = G06 Cancer Cell Toxicity qHTS against the NCATS CANVASS Library (AID 1347368); note: nearly all actives have a fitted effect of over 60% in size; note: potency is the fitted concentration of half-maximal effect
In short: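 G06 dog glioma cells, 500 per well, exposed 72 hr at 37C, 5% CO2 to compounds in an 11-point series. Cytotoxicity read as ATP content by CellTiterGlo luminescence.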

Row | SMILES | Potency [1] | Potency [2] | Potency [3] | Potency [4] | Potency [5] | Potency [6] | Potency [7] | Potency [8] | Potency [9] | Potency [10] | Potency [11] | Potency [12] | Potency [13] | Potency [14] | Potency [15] | Potency [16] | Potency [17] | Potency [18] | outcome [19] | Potency [20]
1 | C=C1C[C@@]23C=CC(=O)[C@@](C)(CCC(=O)Nc4c(O)ccc(C(=O)O)c4O)C2C[C@@H]1CC3 (stereo partly drawn) | inactive | inactive | inactive | inactive | inactive | inactive | inactive | inactive | inactive | inactive | inactive | inactive | inactive | inactive | 18.6 µM (active) | inactive | inactive |  |  | 
2 | C=C1C[C@@]23C=CC(=O)[C@@](C)(CCCC(C)C(=O)O)[C@@H]2C[C@@H]1CC3 (stereo partly drawn) | inactive |  | inactive | inactive | inactive | inactive | inactive | inactive | inactive | inactive | inactive | inactive | inactive | inactive | 16.6 µM (active) | inactive | inactive | inactive | inactive | 
3 | CCCCCCCCC[C@@H]1C[C@@H]2CC[C@H]3[C@@H](C(=O)OCCCCN=C(N)N)[C@@H](C)N=C(N1)N23 | 14.7 µM (active) | 13.1 µM (active) | 13 µM (active) |  |  | 11.5 µM (active) | inactive |  | 2.58 µM (active) | inactive | 21.2 µM (active) | inactive | inactive | inactive | inactive | inactive | inactive |  |  | 2.05 µM (active)
4 | CC1(C)C=Cc2c(ccc3c2OC[C@@H](c2ccc(O)cc2O)C3)O1 | inactive |  | inactive |  | inactive | inactive | inactive | inactive | inactive | inactive | inactive | inactive | 14.8 µM (active) | inactive |  | 30.5 µM (active) | inactive |  | inactive | inactive
5 | CS/C=C/C(N)=O | inactive | inactive | inactive | inactive | inactive | inactive | inactive | inactive | inactive | inactive | inactive | inactive | inactive | inactive | inactive | inactive | inactive | inactive | inactive | inactive
6 | C/C1=C/[C@@H](C)[C@H](O)C/C=C/CC/C=C/C(=O)O[C@@H]1[C@H](C)C(=O)/C=C/CC1CC(=O)NC(=O)C1 | 11.9 µM (active) | 21.1 µM (active) |  | 3.72 µM (active) |  | 7.43 µM (active) | inactive | inactive | 9.35 µM (active) | 16.6 µM (active) | 13.7 µM (active) |  |  |  | 2.34 µM (active) | 4.31 µM (active) | inactive | 7.47 µM (active) | inactive | 14.8 µM (active)
7 | CO[C@@H]1[C@H](O)[C@@H](C)O[C@@H](OC[C@H]2/C=C/C=C/C(=O)C(C)C[C@H](C)C(O[C@@H]3O[C@H](C)CC4(OC(=O)O[C@@H]4C)C3O)[C@@H](C)/C=C/C(=O)OC2C)[C@@H]1OC (stereo partly drawn) | inactive | inactive | inactive | inactive | inactive |  | inactive | inactive | inactive |  | inactive | inactive | inactive | inactive | 14.8 µM (active) | 15.3 µM (active) | inactive | inactive | inactive | 
8 | CCCCCCC[C@@H](C/C=C/CCC(=O)NCCc1c[nH]c2ccccc12)OC | inactive |  | inactive | inactive | inactive |  | inactive | inactive |  |  | inactive | inactive |  | inactive | inactive | 34.3 µM (active) | 23.4 µM (active) | inactive |  | inactive
9 | C=C1C[C@@]23C=CC(=O)[C@@](C)(CCC(=O)Nc4c(O)ccc(C(=O)O)c4O)C2C[C@@H]1C(O)C3 (stereo partly drawn) | inactive | inactive | inactive | inactive | inactive | inactive |  | inactive | inactive | inactive | inactive | inactive | inactive | inactive | inactive | inactive | inactive | inactive | inactive | inactive
10 | C[C@@H]1C(=O)[C@]23CC[C@H]1C[C@]21O[C@H]2C(C)(C)C=CC(=O)[C@]23COC1=O | inactive | inactive | inactive | inactive | inactive | inactive | inactive | inactive | inactive | inactive | inactive | inactive | inactive | inactive | inactive | inactive | inactive | inactive | inactive | inactive
11 | C=C1C(=O)O[C@H]2C[C@H](C)[C@@H]3CC(=O)C(C)=C3[C@H](O)[C@H]12 | 18.8 µM (active) | inactive |  | 2.96 µM (active) |  | 7.43 µM (active) | inactive |  | 16.6 µM (active) | 13.2 µM (active) | 10.9 µM (active) | inactive |  | 34.3 µM (active) |  | 1.72 µM (active) |  | 7.47 µM (active) |  | 7.43 µM (active)
12 | C[C@]12CC[C@]3(C1)[C@H](CC2=O)CC(OC(=O)c1ccccc1)[C@H]1[C@@](CO)(C(=O)O)CCC[C@@]13C (stereo partly drawn) | inactive | inactive | inactive | inactive | inactive | inactive | inactive | inactive | inactive | inactive | inactive | inactive | inactive |  | 18.6 µM (active) | inactive | inactive | inactive | inactive | 10.5 µM (active)

— PubChem BioAssay (NCATS)
